{"source": "PubChem BioAssay (Tox21)", "note": "Records with an inconclusive call do not appear. Values without a mark were called inactive. The source made the active and inactive calls. Calls follow the shape of the dose curve; as a rule, active = well fitted inhibition curve with a large enough effect in the repeat runs; inconclusive = weak or mixed curves; inactive = no such curve, though single readings can be large or run the other way. % is scaled to controls: 0 for no effect and ±100 for the full control effect; potency is read from the fitted curve at half-maximal effect.", "data": [{"target": "Cytochrome P450 1A2 (Homo sapiens) (UniProt P05177)", "sequence (P05177 whole entry, looked up)": "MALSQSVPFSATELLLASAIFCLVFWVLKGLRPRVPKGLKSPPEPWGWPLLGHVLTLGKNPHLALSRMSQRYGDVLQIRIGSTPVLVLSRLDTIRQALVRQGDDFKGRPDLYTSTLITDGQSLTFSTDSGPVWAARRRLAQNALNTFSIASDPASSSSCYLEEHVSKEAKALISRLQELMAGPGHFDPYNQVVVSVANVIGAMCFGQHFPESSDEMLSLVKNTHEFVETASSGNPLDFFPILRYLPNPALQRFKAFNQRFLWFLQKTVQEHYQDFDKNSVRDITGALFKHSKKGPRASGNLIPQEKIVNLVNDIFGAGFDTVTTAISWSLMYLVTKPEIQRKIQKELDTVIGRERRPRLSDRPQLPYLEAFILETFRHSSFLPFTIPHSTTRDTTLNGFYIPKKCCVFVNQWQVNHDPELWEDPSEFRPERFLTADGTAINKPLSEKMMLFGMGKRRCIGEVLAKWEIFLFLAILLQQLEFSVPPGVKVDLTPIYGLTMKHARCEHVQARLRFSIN", "experiment": "Cytochrome P450 Family 1 Subfamily A Member 2 (CYP1A2) small molecule antagonists: luciferase reporter qHTS assay (AID 1671199); also: nearly all actives have a fitted effect of over 50% in size", "conditions": "P450-Glo CYP1A2 enzyme, luciferin luminescence, 1 h; series mostly up to 53 µM; activity change, negative = inhibition: at the top concentration", "description": "National Center for Advancing Translational Sciences [NCATS]\nU.S. Environmental Protection Agency [EPA]\nNational Institutes of Environmental Health Sciences [NIEHS]\nNational Toxicology Program [NTP]\nU.S. Food and Drug Administration [FDA]\nCytochrome P450 (CYP) enzymes are membrane-bound hemeproteins that play a key role in metabolism of drugs and xenobiotics. Evaluation of the effect of chemicals on CYP isozymes is useful to minimize the adverse drug reactions and toxicities in drug development process. Tox21 chemicals were tested for their effect on CYP enzyme activities by using P450-Glo (TM) screening systems (Promega Corporation, Madison, WI). These systems provide a luminescent method containing proluciferin substrates and are converted to luciferin products by CYP isozymes. The luciferin products formed are detected with a luciferin detection reagent, and the amount of light produced is proportional to CYP activity. P450-Glo (TM) CYP1A2 screening system (Catalog. No. V9770) was used to detect the compounds that interfere in CYP1A2 activity. The positive control compound used for CYP1A2 assay is furafylline (Sigma-Aldrich, St. Louis, MO).\nTox21 Assay Protocol Summary:\nTwo ul of enzyme-substrate mix was dispensed into medium binding white/solid 1536-well plates (Greiner Bio-One North America Inc., Monroe, NC) using a BioRaptr Flying Reagent Dispenser (FRD, Beckman Coulter, Brea, CA). Compounds dissolved in DMSO and positive control (furafyllline) were transferred to the assay plates at 23 nl using a Pintool station (Wako, San Diego, CA). The assay plates were incubated at room temperature for 10 min. Then 2 ul of NADPH regeneration solution was added to each well of the assay plates using an FRD and incubated at room temperature for 1 h. The reaction was stopped by adding 4 ul of detection reagent using an FRD and after 20 min incubation at room temperature the luminescence signal was measured using a ViewLux plate reader (Perkin Elmer, Shelton, CT). Data were expressed as relative luminescence units.", "values": [{"compound": "CC(C)(C)C(=O)Oc1ccc(S(=O)(=O)Nc2ccccc2C(=O)NCC(=O)O)cc1", "activity change, negative = inhibition": "16.5%"}, {"compound": "NC(=O)N[C@@H](CCC(=O)O)C(=O)O", "activity change, negative = inhibition": "14.2%"}, {"compound": "Cc1coc2ccccc2c1=O", "Potency": "15.5 µM (active)"}, {"compound": "CCCCOCCOC(=O)COc1cc(Cl)c(Cl)cc1Cl", "Potency": "39.9 µM (active)"}, {"compound": "O=C1c2ccccc2C(=O)c2cc(O)ccc21", "Potency": "7.11 µM (active)"}, {"compound": "CC(CO)(CO)[N+](=O)[O-]", "activity change, negative = inhibition": "-15.1% [at 115 µM]"}, {"compound": "CCOc1ccc2nc(S(N)(=O)=O)sc2c1", "Potency": "4.07 µM (active)"}, {"compound": "C[C@H]1C[C@H]2[C@@H]3CCC4=CC(=O)C=C[C@]4(C)[C@H]3C(=O)C[C@]2(C)[C@@]1(O)C(=O)CO", "Potency": "27.5 µM (active)"}, {"compound": "CCCCCCCCCC[N+](C)(C)[O-]", "activity change, negative = inhibition": "-38% [at 115 µM]"}, {"compound": "CC(CC=O)CC(C)(C)C", "note": "(stereo not given)", "activity change, negative = inhibition": "-19.5% [at 115 µM]"}, {"compound": "CC(C)(C)OC(=O)c1cccc(N)c1", "Potency": "7.29 µM (active)"}, {"compound": "CC(COc1ccccc1)NN", "note": "(stereo not given)", "activity change, negative = inhibition": "-4.1%"}, {"compound": "C=CCCC(=O)O", "activity change, negative = inhibition": "-21.1% [at 115 µM]"}, {"compound": "CN(C)C(=O)Oc1cccc([N+](C)(C)C)c1", "activity change, negative = inhibition": "-5.79%"}, {"compound": "CCCCCCCC1CCCC1=O", "note": "(stereo not given)", "activity change, negative = inhibition": "-19.6% [at 115 µM]"}, {"compound": "COc1c(N2CCNC(C)C2)c(F)cc2c(=O)c(C(=O)O)cn(C3CC3)c12", "note": "(stereo not given)", "activity change, negative = inhibition": "11.6%"}, {"compound": "Nc1ccn([C@@H]2O[C@H](CO)[C@@H](O)C2O)c(=O)n1", "note": "(stereo not given in full)", "activity change, negative = inhibition": "-8.94% [at 115 µM]"}, {"compound": "CNCCO", "activity change, negative = inhibition": "-5.84% [at 115 µM]"}, {"compound": "CNC(=O)Nc1ccc(Cl)c(Cl)c1", "Potency": "5.03 µM (active)"}, {"compound": "Cc1ccc(-c2ccccc2C#N)cc1", "Potency": "13.8 µM (active)"}, {"compound": "C[C@@H]1CCC[C@H](C)N1", "activity change, negative = inhibition": "4.33%"}, {"compound": "C=COC(=O)C(C)(CC)CCC(C)C", "note": "(stereo not given)", "activity change, negative = inhibition": "-19.1% [at 115 µM]"}, {"compound": "CO/N=C(\\C(=O)N[C@@H]1C(=O)N2C(C(=O)O)=C(CSc3nc(=O)c(O)nn3C)CS[C@H]12)c1csc(N)n1", "activity change, negative = inhibition": "-11.2%"}, {"compound": "C[N+](C)(CCOc1ccccc1)Cc1cccs1", "activity change, negative = inhibition": "-22.7%"}, {"compound": "Cc1ccccc1N=C(N)N=C(N)N", "activity change, negative = inhibition": "-22.3% [at 115 µM]"}, {"compound": "O=C(O)Cc1csc(-c2ccc(Cl)cc2)n1", "activity change, negative = inhibition": "6.64%"}, {"compound": "O=S(=O)(O)c1cc(O)c(O)c(S(=O)(=O)O)c1", "activity change, negative = inhibition": "-9.79% [at 115 µM]"}, {"compound": "CCCc1ncc(C[n+]2ccccc2C)c(N)n1", "activity change, negative = inhibition": "13.1%"}, {"compound": "CCCCc1nc(Cl)c(CO)n1Cc1ccc(-c2ccccc2-c2nn[nH]n2)cc1", "activity change, negative = inhibition": "15.5%"}, {"compound": "Cc1ccc(C(=O)c2ccc(CC(=O)O)n2C)cc1", "activity change, negative = inhibition": "-3.96%"}, {"compound": "O=C(c1ccccc1O)c1ccccc1O", "Potency": "3.52 µM (active)"}, {"compound": "OCCCCCO", "activity change, negative = inhibition": "-19.9% [at 115 µM]"}, {"compound": "CC(=O)c1ccc2ccccc2c1", "Potency": "7.96 µM (active)"}, {"compound": "CCCC(C)C(=O)OCC", "note": "(stereo not given)", "activity change, negative = inhibition": "-9.12% [at 115 µM]"}, {"compound": "CCN1CCOCC1", "Potency": "39.2 µM (active)"}, {"compound": "CN(C)[C@@H]1C(=O)C(C(=O)NCN2CCCC2)=C(O)[C@@]2(O)C(=O)C3=C(O)c4c(O)cccc4[C@@](C)(O)C3C[C@@H]12", "note": "(stereo not given in full)", "Potency": "17.4 µM (active)"}, {"compound": "CC[C@H]1OC(=O)[C@H](C)[C@@H](O[C@H]2C[C@@](C)(OC)[C@@H](O)[C@H](C)O2)[C@H](C)[C@@H](O[C@@H]2O[C@H](C)C[C@H](N(C)C)[C@H]2O)[C@](C)(OC)C[C@@H](C)C(=O)[C@H](C)[C@@H](O)[C@]1(C)O", "activity change, negative = inhibition": "-6.67% [at 115 µM]"}, {"compound": "Cc1ccc(-c2ncc(Cl)cc2-c2ccc(S(C)(=O)=O)cc2)cn1", "activity change, negative = inhibition": "-9.59%"}, {"compound": "C[C@@H]1C[C@H]2[C@@H]3C[C@H](F)C4=CC(=O)C(Cl)=C[C@]4(C)[C@@]3(F)[C@@H](O)C[C@]2(C)[C@@]1(O)C(=O)CO", "activity change, negative = inhibition": "-1.94%"}, {"compound": "C=CC(=O)OCCCl", "Potency": "40.8 µM (active)"}]}]}
